The record followed here is PubChem BioAssay (Tox21).

Assay [1] is described as follows: qHTS assay to identify small molecule agonists of the TGF-beta/Smad signaling pathway (AID 1346859; active means well fitted activation curve with a large enough effect in the signal ratio in the repeat runs, not every such curve was filed as active; the % refers to the signal ratio; further: series mostly up to about 77 µM). Summed up:
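Screening used HEK 293T SBE-bla cells at 4,000/well. Test agents: 5 hr, 37 C. Detection: FRET substrate, 2 hr RT, then excitation 405 nm with emissions at 460 and 530 nm.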

The target in assay [2] is Thyrotropin-releasing hormone receptor (Homo sapiens) (UniProt P34981). As to the kind of experiment: qHTS assay to identify small molecule antagonists of the thyrotropin-releasing hormone receptor (TRHR) signaling pathway (AID 1346877; active means well fitted inhibition curve with a large enough effect in the repeat runs, not every such curve was filed as active; further: series mostly up to about 51 µM). A digest of the protocol: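 Human TRHR in HEK293 cells; inhibition of the intracellular calcium rise triggered by 1 nM TRH was followed by fluorescence over 3 min. Compounds were run at 15 concentrations, three replicates each.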
Thyrotropin-releasing hormone receptor (Homo sapiens), sequence (P34981 whole entry, looked up): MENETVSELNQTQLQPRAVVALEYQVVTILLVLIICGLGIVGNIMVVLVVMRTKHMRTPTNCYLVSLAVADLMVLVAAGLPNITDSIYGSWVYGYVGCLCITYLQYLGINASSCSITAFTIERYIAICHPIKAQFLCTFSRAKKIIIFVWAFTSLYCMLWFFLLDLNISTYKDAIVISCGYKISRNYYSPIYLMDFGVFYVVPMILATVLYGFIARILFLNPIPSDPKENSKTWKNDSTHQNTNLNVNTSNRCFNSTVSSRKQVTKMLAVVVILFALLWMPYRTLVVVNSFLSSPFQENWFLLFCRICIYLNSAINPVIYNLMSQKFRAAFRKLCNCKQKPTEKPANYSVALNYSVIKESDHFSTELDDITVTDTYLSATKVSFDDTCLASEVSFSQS

For assay [3] the target is unchanged. As to the kind of experiment: qHTS assay to identify small molecule agonists of the thyrotropin-releasing hormone receptor (TRHR) signaling pathway (AID 1346891; calls by dose curve; further: series mostly up to about 58 µM). Summed up:
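Readout was intracellular calcium fluorescence in TRHR-Hek293 cells. Cells were incubated 18 h, dye-loaded 2 h at 37 °C, and treated with compound in agonist mode.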
Background: qHTS replaces the single test concentration by a dilution series.

The nature of assay [4]: Human pregnane X receptor (PXR) small molecule agonists, qHTS cell viability counter screen (AID 1346977). Further: nearly all actives have a fitted effect of over 50% in size. Summed up:
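In each well, the PXR reporter HepG2 line was checked for viability: CellTiter-Fluor reagent added 23hr post-dosing, fluorescence read after 1hr incubation at 37C.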

A short description of assay [5]: Caspase-3/7 induction in HepG2 cells by small molecules, qHTS assay (AID 1346978). Further: nearly all actives have a fitted effect of over 15% in size. A digest of the protocol:
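Caspase-3/7 induction was measured by Caspase-Glo 3/7 luminescence (30 min, room temperature) after a 17 hr compound exposure of wild-type HepG2 cells seeded at 2,000 per well and pre-incubated 5 hr.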

Assay [6] is described as follows: Caspase-3/7 induction in CHO-K1 cells by small molecules, qHTS cell viability counter screen (AID 1346979). Further: nearly all actives have a fitted effect of over 35% in size. A digest of the protocol:
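Following a 5hr settling period, CHO-K1 cells at 1,500 per well received DMSO-dissolved compounds. Cell viability was quantified 16hr later by CellTiter-Fluor fluorescence, measured after 1hr with reagent at 37C.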

Assay [7] is described as follows: Caspase-3/7 induction in CHO-K1 cells by small molecules, qHTS assay (AID 1346980). Further: nearly all actives have a fitted effect of over 15% in size. Summed up:
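Luminescent Caspase-Glo 3/7 read (30min, room temperature) quantified apoptosis induction. Cells were wild-type CHO-K1, treated with compound for 17hr at 37 C and 5% CO2.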

A short description of assay [8]: Caspase-3/7 induction in HepG2 cells by small molecules, qHTS cell viability counter screen (AID 1346981). Further: series mostly up to about 92 µM; nearly all actives have a fitted effect of over 30% in size. A digest of the protocol:
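The parent HepG2 line is plated at 2,000 cells per well and rested 5 hr before compound pinning from DMSO stocks. Following a 16-hr treatment at 37 C, a fluorogenic live-cell substrate (CellTiter-Fluor) reports viability after 1 hr.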

Assay [9] concerns the target Cytochrome P450 2C19 (Homo sapiens) (UniProt P33261). As to the kind of experiment: Cytochrome P450 Family 2 Subfamily C Member 19 (CYP2C19) small molecule antagonists: luciferase reporter qHTS assay (AID 1671197). Further: nearly all actives have a fitted effect of over 65% in size. Further: potency means the concentration at half of the fitted maximal effect. Summed up: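 Light output is proportional to CYP2C19 activity: proluciferin substrate is converted to luciferin, then detected by a luciferin detection reagent that also stops the 1 h, 37C NADPH-driven reaction. Ketoconazole serves as positive control.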
(Reporter assays use an easily measured gene product as a stand-in for the process of interest.)

Assay [10] deals with Cytochrome P450 2C9 (Homo sapiens) (UniProt P11712). The assay is described as follows: Cytochrome P450 Family 2 Subfamily C Member 9 (CYP2C9) small molecule antagonists: luciferase reporter qHTS assay (AID 1671198). Further: series mostly up to about 120 µM; nearly all actives have a fitted effect of over 50% in size. A digest of the protocol: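 Enzyme-substrate mix preincubated with compound 10 min at room temperature; reaction started with NADPH regeneration solution, 1 h 37C. Luminescent luciferin product read after 20 min detection reagent.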
Cytochrome P450 2C9 (Homo sapiens), sequence (P11712 whole entry, looked up): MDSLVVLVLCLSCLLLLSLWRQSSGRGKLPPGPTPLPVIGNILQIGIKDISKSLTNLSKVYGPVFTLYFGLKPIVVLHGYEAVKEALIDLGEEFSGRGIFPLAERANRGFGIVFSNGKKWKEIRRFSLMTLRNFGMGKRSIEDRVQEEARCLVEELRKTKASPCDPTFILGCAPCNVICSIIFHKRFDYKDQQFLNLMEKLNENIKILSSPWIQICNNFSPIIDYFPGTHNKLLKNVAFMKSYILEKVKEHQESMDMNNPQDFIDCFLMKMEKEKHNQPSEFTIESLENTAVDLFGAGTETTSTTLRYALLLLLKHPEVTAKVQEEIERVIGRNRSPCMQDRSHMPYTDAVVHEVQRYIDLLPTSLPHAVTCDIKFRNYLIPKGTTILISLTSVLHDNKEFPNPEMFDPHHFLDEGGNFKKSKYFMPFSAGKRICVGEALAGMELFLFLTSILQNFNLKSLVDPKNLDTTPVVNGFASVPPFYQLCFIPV

For assay [11], the target named is Cytochrome P450 1A2 (Homo sapiens) (UniProt P05177). The assay is described as follows: Cytochrome P450 Family 1 Subfamily A Member 2 (CYP1A2) small molecule antagonists: luciferase reporter qHTS assay (AID 1671199). Further: nearly all actives have a fitted effect of over 50% in size. Further: potency means the concentration at half of the fitted maximal effect. Summed up: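 Quantitative high-throughput format using the P450-Glo CYP1A2 system. Reaction initiated by NADPH regeneration solution, 1 h at room temperature, then stopped with detection reagent; luminescence measured 20 min later.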
Cytochrome P450 1A2 (Homo sapiens), sequence (P05177 whole entry, looked up): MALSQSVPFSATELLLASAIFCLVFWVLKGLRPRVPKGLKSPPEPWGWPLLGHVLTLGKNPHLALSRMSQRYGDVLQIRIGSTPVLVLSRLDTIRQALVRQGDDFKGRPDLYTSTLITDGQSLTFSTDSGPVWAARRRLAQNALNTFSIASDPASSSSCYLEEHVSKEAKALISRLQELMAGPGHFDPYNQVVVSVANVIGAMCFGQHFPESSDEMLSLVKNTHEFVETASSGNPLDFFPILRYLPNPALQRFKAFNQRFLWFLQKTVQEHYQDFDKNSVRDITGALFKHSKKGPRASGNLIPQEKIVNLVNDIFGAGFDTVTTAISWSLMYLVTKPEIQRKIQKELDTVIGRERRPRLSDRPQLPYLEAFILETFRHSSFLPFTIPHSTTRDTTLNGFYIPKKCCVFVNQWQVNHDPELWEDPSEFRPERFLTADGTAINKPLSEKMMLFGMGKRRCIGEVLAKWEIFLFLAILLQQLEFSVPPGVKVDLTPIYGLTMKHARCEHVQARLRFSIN

Assay [12] has as its target Voltage-gated inwardly rectifying potassium channel KCNH2 (Homo sapiens) (UniProt Q12809). The assay is described as follows: Human Ether-a-go-go-Related Gene (hERG) channel small molecule antagonists: fluorescence cell-based qHTS assay (AID 1671200).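 Further: hERG-expressing U2OS cells given a thallium stimulus after FluxOR II dye loading; series mostly up to about 77 µM; nearly all actives have a fitted effect of over 50% in size.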 Summed up: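 In this thallium-flux screen, overnight-cultured U2OS cells bearing the channel are dye-loaded in darkness for an hour, rested 10 min at room temperature, and then monitored kinetically at 480/540 nm for two minutes post-stimulus.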

For assay [13], the target named is Cytochrome P450 3A4 (Homo sapiens) (UniProt P08684). The assay is described as follows: Cytochrome P450 Family 3 Subfamily A Member 4 (CYP3A4) small molecule antagonists: luciferase reporter qHTS assay (AID 1671201). A digest of the protocol:
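CYP3A4 activity was followed with a P450-Glo proluciferin substrate. Test compounds in DMSO were preincubated 10 min; NADPH regeneration then ran 1 h, and light output was read 20 min after detection reagent.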

Assay [14] deals with Nuclear receptor subfamily 1 group I member 2 (Rattus norvegicus) (UniProt Q9R1A7). As to the kind of experiment: Rat pregnane X receptor (rPXR) activation by small molecules, qHTS assay (AID 1346983). Further: nearly all actives have a fitted effect of over 20% in size. Conditions: rPXR luciferase reporter cells, One-Glo luminescence, 24 h; max activation: hits give high values. Summed up: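 Luminescent readout (One-Glo luciferase, 30 min room temperature) followed 24 hr compound treatment at 37 C of rPXR cells plated 2,000 per well and preincubated 5hr; qHTS format with compounds delivered in DMSO.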
Nuclear receptor subfamily 1 group I member 2 (Rattus norvegicus), sequence (Q9R1A7 whole entry, looked up): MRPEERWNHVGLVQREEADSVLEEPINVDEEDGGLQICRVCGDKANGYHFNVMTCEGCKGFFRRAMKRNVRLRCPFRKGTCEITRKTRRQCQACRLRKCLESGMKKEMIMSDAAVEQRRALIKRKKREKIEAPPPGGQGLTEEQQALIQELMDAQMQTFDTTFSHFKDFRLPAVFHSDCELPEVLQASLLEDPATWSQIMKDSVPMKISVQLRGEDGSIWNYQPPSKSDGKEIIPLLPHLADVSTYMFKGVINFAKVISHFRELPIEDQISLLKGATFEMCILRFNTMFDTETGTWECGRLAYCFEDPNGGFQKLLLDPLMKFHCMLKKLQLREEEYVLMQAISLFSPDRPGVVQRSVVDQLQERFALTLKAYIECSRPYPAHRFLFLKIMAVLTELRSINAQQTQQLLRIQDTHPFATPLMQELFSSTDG

Assay [15] has as its target Cytochrome P450 2D6 (Homo sapiens) (UniProt P10635). The assay is described as follows: Cytochrome P450 Family 2 Subfamily D Member 6 (CYP2D6) small molecule antagonists: luciferase reporter qHTS assay (AID 1671196). Summed up:
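Quantitative HTS of Tox21 chemicals against CYP2D6 using a luminescent proluciferin substrate. After NADPH addition, 1 h room-temperature reaction; luminescence recorded 20 min post detection reagent.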

Assay [16] concerns the target Nuclear receptor subfamily 1 group I member 2 (Homo sapiens) (UniProt O75469). The assay is described as follows: Human pregnane X receptor (PXR) small molecule agonists, qHTS assay (AID 1346982). Further: nearly all actives have a fitted effect of over 35% in size. A digest of the protocol:
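After plating in 5% charcoal-stripped FBS and a 5 hr rest, PXR-Luc HepG2 cells received compounds in DMSO. Following 24 hr at 37 C, ONE-Glo was added and light output read.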

Values without a mark were called inactive. Inconclusive results are not listed. Activity calls are given as the source filed them. Unless noted, the call rests on the fitted dose curve; in most records, active means well fitted curve in the direction sought with a large enough effect in the repeat runs; inconclusive means weak or mixed curves; inactive means no such curve, though single readings can be large; an effect the other way counts as inactive or inconclusive.
On the % scale 0 is the no-effect control and ±100 the full control effect.

Voltage-gated inwardly rectifying potassium channel KCNH2 (Homo sapiens), sequence (Q12809 whole entry, looked up): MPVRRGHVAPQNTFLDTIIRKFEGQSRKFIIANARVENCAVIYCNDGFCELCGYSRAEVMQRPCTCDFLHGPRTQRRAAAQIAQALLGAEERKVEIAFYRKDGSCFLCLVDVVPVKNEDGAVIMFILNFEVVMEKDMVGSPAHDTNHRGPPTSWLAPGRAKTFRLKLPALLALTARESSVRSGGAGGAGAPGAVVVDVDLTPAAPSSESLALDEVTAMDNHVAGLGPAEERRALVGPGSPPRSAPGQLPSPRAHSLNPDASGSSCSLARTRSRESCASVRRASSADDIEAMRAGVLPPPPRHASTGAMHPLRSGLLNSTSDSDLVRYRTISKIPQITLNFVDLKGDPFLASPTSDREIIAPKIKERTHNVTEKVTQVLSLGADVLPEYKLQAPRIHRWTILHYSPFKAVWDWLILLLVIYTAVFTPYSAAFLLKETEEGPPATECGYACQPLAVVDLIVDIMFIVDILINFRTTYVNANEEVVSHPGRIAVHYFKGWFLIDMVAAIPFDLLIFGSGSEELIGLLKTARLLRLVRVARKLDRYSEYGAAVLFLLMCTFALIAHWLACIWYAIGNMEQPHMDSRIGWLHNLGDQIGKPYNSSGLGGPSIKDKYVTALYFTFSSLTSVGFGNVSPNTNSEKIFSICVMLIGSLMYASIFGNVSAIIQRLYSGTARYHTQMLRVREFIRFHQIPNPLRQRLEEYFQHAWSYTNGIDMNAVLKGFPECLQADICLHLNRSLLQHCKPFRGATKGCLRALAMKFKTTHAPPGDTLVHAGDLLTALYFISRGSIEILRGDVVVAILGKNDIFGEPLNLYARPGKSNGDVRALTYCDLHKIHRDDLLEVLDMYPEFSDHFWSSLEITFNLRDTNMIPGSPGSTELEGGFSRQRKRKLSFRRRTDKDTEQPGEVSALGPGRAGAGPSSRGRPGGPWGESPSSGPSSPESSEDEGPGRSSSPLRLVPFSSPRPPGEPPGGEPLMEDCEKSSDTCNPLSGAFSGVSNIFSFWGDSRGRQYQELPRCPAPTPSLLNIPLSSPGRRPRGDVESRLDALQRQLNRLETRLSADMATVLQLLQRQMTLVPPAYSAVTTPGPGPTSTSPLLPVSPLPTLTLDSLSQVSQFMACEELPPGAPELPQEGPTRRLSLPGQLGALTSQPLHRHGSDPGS
Cytochrome P450 2C19 (Homo sapiens), sequence (P33261 whole entry, looked up): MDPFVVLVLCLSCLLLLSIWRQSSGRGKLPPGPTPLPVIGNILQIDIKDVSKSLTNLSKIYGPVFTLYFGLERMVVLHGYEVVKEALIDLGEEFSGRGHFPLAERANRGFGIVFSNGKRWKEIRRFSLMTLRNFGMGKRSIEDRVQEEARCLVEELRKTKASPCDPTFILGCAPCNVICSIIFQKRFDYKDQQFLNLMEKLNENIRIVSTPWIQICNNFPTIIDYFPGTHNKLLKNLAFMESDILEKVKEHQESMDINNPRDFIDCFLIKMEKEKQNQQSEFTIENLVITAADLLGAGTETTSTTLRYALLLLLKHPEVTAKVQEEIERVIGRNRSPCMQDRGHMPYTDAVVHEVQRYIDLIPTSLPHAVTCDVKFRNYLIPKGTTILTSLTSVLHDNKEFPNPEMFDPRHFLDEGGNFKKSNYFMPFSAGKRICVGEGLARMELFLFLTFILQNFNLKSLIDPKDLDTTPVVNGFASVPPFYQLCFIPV
Cytochrome P450 3A4 (Homo sapiens), sequence (P08684 whole entry, looked up): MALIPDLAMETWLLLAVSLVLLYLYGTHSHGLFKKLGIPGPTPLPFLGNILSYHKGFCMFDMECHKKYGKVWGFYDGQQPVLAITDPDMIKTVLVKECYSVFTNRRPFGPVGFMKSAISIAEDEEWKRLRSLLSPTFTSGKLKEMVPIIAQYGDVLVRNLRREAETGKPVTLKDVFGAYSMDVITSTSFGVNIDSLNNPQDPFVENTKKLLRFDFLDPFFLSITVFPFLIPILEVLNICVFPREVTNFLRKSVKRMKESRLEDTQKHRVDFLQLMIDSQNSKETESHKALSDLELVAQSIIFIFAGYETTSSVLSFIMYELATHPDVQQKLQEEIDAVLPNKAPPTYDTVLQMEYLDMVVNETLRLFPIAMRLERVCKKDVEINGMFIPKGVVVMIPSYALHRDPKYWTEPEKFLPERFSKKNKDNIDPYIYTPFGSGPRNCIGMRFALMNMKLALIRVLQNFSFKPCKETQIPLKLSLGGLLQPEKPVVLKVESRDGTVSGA
Nuclear receptor subfamily 1 group I member 2 (Homo sapiens), sequence (O75469 whole entry, looked up): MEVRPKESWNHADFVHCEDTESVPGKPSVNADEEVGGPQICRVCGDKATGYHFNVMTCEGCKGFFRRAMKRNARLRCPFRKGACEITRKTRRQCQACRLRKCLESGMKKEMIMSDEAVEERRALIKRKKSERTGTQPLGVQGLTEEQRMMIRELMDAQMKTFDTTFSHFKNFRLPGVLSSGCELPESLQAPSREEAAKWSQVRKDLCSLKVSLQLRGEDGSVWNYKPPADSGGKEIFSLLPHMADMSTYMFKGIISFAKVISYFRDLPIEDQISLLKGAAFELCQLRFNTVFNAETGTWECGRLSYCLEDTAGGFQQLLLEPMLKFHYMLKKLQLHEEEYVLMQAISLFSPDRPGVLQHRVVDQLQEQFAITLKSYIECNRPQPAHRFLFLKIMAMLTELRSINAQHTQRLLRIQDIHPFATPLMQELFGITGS
Cytochrome P450 2D6 (Homo sapiens), sequence (P10635 whole entry, looked up): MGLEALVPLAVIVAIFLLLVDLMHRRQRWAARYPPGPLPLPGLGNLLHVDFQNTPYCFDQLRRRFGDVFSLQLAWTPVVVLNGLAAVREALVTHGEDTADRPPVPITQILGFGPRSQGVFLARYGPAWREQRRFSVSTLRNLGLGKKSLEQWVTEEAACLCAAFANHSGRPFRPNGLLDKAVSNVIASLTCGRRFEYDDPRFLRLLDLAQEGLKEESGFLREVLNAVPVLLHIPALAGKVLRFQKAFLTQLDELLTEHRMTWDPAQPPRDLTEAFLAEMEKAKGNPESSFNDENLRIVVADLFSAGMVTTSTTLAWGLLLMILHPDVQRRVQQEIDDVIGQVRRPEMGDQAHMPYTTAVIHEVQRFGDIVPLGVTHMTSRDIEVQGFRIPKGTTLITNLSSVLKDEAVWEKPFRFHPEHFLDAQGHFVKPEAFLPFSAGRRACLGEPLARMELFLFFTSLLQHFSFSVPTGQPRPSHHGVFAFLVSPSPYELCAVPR

`O=S(=O)(O)c1ccc(Cl)cc1`: the result in [1], in assay [2], in assay [4], in assay [5], in assay [7] and in assay [8] was inactive. Besides, the Potency entry in assay [3], in assay [6], in assay [10], in assay [11], in [12] and in [13] was “inactive” throughout. Moreover, the Potency in assay [9] is 55.3 µM (active).
`CC(C)(C)NCC(O)COc1cccc2c1CCC(=O)N2` (stereo not given): the call in assay [1], in assay [2], in [4], in assay [5], in [7] and in assay [8] was inactive. Further, the Potency entry in assay [3], in [6], in [15], in assay [10], in [12] and in assay [13] was “inactive” throughout. Besides, the max activation in assay [14] is -2.26%.
As to `COc1cc(NS(=O)(=O)c2ccc(N)cc2)ncn1`, the compound was called inactive in [1], in assay [2], in assay [4], in assay [5], in [7] and in assay [8]. Besides, the Potency result in assay [3], in assay [6], in assay [15], in assay [9] and in [12] was “inactive” in each case. The max activation in assay [14] is -2.45%.
On to `CCCC(=O)OC`, for which the compound was classed as inactive in [1], in assay [2], in [4], in assay [5] and in assay [7]. Besides, the Potency entry in assay [3], in assay [6], in assay [15], in assay [9], in assay [10] and in assay [11] was “inactive” each time. The Potency entry in assay [12] and in [13] was “inactive” each time.
On to `CCC(C)c1nccnc1OC` (stereo not given), for which the compound was classed as inactive in [1], in [2], in assay [4], in [5] and in assay [7]. Also, the Potency entry in assay [3], in assay [6], in [16], in assay [15], in [9] and in [10] was “inactive” each time. In addition, the Potency entry in assay [13] was “inactive”.
As for `O=C(O)CCCCCCCCCC(=O)O`, the call in assay [1], in assay [2], in assay [4], in assay [5], in assay [7] and in assay [8] was inactive. In addition, the Potency entry in assay [3], in assay [6], in assay [9], in [10], in [11] and in [12] was “inactive” throughout. Also, the Potency entry in assay [13] is “inactive”.
In the case of `CCC(C)(C)C`, the result in assay [1], in assay [2], in assay [4], in assay [5], in assay [7] and in [8] was inactive. Besides, the Potency result in [3], in assay [6], in assay [16], in assay [9] and in assay [13] was “inactive” in each case. Further, the Potency in assay [11] was 37.7 µM (active).
As to `O=C[C@@H](O)[C@H](O)[C@H](O)CO`, the outcome in [1], in assay [2], in [4], in [5], in assay [7] and in assay [8] was inactive. The Potency result in [3], in assay [6], in [16], in [9], in assay [10] and in assay [11] was “inactive” throughout. For the same compound, the Potency result in assay [12] was “inactive”.
As to `Nc1cc(S(=O)(=O)O)ccc1O`, the call in assay [1], in assay [2], in assay [4], in assay [5], in assay [7] and in assay [8] was inactive. Besides, the Potency entry in assay [3], in assay [6], in assay [16], in assay [10], in [11] and in [13] was “inactive” each time.
Turning to `CC1=C(O)C(=O)CO1`, the call in assay [1], in assay [2], in assay [4], in assay [5], in [7] and in assay [8] was inactive. In addition, the Potency result in assay [3], in assay [6], in assay [16], in [11], in assay [12] and in assay [13] was “inactive” each time.
